# In the library only some 2.6% were active in any assay of this set; here they are far more common.
# Exocytosis inh: blocks lytic granule exocytosis. inhibition, % at 10 µM. TALL-104 LAMP-1 surface exposure, flow cytometry; cells stimulated with thapsigargin and PMA. 0.66% of 360,000 active;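 active = inhibition above about 55%, limit read from the data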
# TLR4 MyD88 comp: inhibitors of human TLR4-MyD88 binding | O00206+Q99836 | HeLa CL3-4 TLR4/MyD88 BLA complementation, FRET ratio | inhibition, % at 8.4 µM | 0.18% of 200,000 active; in the data active = inhibition above about 25%;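 also: 0% = vehicle and 100% = reference inhibitor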
# TLR9-MyD88 inh: TLR9-MyD88 interaction inhibition. Q9NR96+Q99836. CHO BLA complementation TLR9-MyD88, CCF4 FRET ratio. inhibition, % at 4.98 µM. 0.21% of 340,000 active. AID 504734;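 active = inhibition above the mean over all tested compounds plus 3 SD, cut at about 21% in these data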;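 also: 0% = DMSO only wells and 100% = clavulanate BLA inhibitor control wells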
# PRMT1 inh: inhibitors of human PRMT1; Q99873; recombinant PRMT1, activity-based probe fluorescence polarization; inhibition, % at 2.79 µM; 1.3% of 370,000 active; AID 652257;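 active = inhibition above about 21% made by adding two undisclosed values, limit read from the data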
# ABHD5-PLIN5 inh: ABHD5-PLIN5 protein interaction inhibition. Q00G26+Q8WTS1. Split G. princeps luciferase complementation, luminescence, 4 h. inhibition, % at 4 µM. 0.78% of 360,000 active;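 active = inhibition above the mean inhibition across every tested compound plus 3 SD, cut at about 22% in these data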;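 also: 0% = DMSO only wells and the 100% control is not disclosed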
# NOD2-RIPK2 inh: NOD2-RIPK2 protein interaction inhibition; inhibition, % at 4.98 µM; CHO BLA complementation NOD2-RIPK2, CCF4 ratio; 0.38% of 360,000 active; in the data active = inhibition above about 21%;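 also: 0% = vehicle only and 100% = reference blocker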
# Target sequence (O43353 whole entry, looked up): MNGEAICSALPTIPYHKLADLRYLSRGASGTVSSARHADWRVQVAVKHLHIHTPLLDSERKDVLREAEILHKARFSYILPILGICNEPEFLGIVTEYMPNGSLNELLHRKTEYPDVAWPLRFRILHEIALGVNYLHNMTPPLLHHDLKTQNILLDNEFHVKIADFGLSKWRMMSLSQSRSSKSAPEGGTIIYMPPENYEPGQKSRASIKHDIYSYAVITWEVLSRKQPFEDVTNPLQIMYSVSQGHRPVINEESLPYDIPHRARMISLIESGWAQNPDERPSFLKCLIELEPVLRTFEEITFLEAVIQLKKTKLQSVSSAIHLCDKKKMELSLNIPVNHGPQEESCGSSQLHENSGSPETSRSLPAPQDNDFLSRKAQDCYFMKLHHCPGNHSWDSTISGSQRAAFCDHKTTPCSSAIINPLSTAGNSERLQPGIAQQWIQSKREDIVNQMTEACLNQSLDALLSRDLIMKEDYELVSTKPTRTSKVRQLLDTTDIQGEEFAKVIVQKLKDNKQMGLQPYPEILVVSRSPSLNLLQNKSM
# Granule exo CP1: blocks lytic granule exocytosis; shares compounds with Exocytosis inh; TALL-104 cells, LAMP-1 externalization, flow cytometry; stimulated with PMA plus thapsigargin; inhibition, % at 10 µM; 11% of 1,500 active; AID 651954; in the data active = inhibition above about 60%;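 also: 0% = stimulated vehicle wells and 100% = unstimulated wells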
# * hit, by the source's call; . = no result shown.
SMILES,Exocytosis inh,TLR4 MyD88 comp,TLR9-MyD88 inh,PRMT1 inh,ABHD5-PLIN5 inh,NOD2-RIPK2 inh,Granule exo CP1
O=C1S/C(=C\c2ccc(N3CCOCC3)o2)C(=O)N1c1ccccc1,68*,17,6,17,-1,3,18
COc1cc(CN(C)CC2CCCN(CCc3ccccc3F)C2)cc(Cl)c1OC (stereo not given),56*,.,-1,1,5,1,-4
Cc1cc(NCc2ccccc2)n2ncc(-c3ccccc3)c2n1,58*,.,1,-1,-15,4,-11
COc1ccc(Cn2nnnc2C(C(C)C)N(Cc2ccco2)Cc2cccs2)cc1 (stereo not given),57*,5,-1,-3,-6,-4,-14
NC(=O)c1c(N)[nH]c(C(=O)c2ccccc2)c1-c1ccc(Br)cc1,.,.,.,1,.,.,.
COc1ccc(CN2C(=O)C(CC(=O)NC3CCCC3)CC(C(=O)N(C(C)C)C(C)C)=C2C)cc1 (stereo not given),-3,.,-12,5,2,-2,.
C#CCOCCOCCOCCNc1nc(N2CCN(C(=O)CCCCCCCCCCNC(=O)[C@H](CCCCN)n3cc(C)nn3)CC2)nc(N2CCN(C(=O)CCCCCCCCCCNC(=O)[C@H](CCCCN)n3cc(CCCC(=O)O)nn3)CC2)n1,-1,.,-7,.,7,5,.
CCCCCCCCN1C(=O)[C@@H](CC(=O)NCc2cccs2)C[C@@]2(C(=O)OC)C1=C[C@H](C1CCCC1)O[C@@H]2C,.,.,.,0,.,.,.
CCN1CCN(C(=S)Nc2cccc(C(F)(F)F)c2)CC1,0,7,-6,-1,-1,2,.
CC(=O)Nc1cccc(-c2cc(NC(C)=O)c3ncc(-c4cccc(C(F)(F)F)c4)n3c2)c1,17,.,.,1,1,-5,.
O=S1(=O)c2ccc(N3CCSCC3)cc2Oc2ccccc2CN1Cc1cn(Cc2ccccc2C(F)(F)F)nn1,.,.,.,-1,.,.,.
O=C(c1ccc2ccccc2c1)C1CCCN(C(=O)c2cccnc2)C1 (stereo not given),66*,.,-4,-1,5,-6,-4
COC(=O)[C@@]12CCCCC=C1N(CCc1ccc(Cl)cc1)C(=O)[C@H]2CC(=O)NCc1cccc2ccccc12,.,.,.,3,.,.,.
COc1cccc(Sc2nc(-c3ccccc3)ncc2S(C)(=O)=O)c1,65*,.,8,1,-4,-5,2
C=C1c2nc3ccccc3n2C=C(c2ccc(C)cc2)N1c1ccccc1,90*,.,-10,18,5,-4,-14
O=C(CCN1CCC(c2ccccc2)C1)c1cccs1 (stereo not given),13,-3,6,-2,-3,-1,.
COc1ccc(C2CC(=O)Oc3c(C(CCN4CCCCC4)c4ccc(N(C)C)cc4)c(OC)cc(OC)c32)cc1 (stereo not given),-1,.,5,-6,2,2,.
CN(Cc1ccccc1F)c1nc(-c2cccnc2)nc2ccccc12,100*,.,2,-5,5,4,4
COC(=O)C1(C)NC(c2ccc(Cl)cc2)C2C(=O)N(c3ccccc3)C(=O)C21 (stereo not given),-14,.,6,-3,-16,-9,.
O=C(CN1CCN(Cc2cccc3ccccc23)CC1)NCCc1ccccc1,78*,.,2,3,3,-1,-13
CCCCCCN1C[C@H](n2cc(-c3ccc(F)cc3)nn2)[C@@H](O)C[C@@H]1c1ccc(C)cc1,62*,.,-4,1,5,-9,-10
CCCOc1ccc(C(=O)CCN2CCN(C(=O)OCC)CC2)cc1,60*,4,0,19,7,-6,-13
COc1cccc(-c2cnc3c(NC=O)cc(-c4ccccc4)cn23)c1,97*,.,.,4,-4,-5,70*
CCC(=O)N1CCCC1(C)C(=O)Nc1cc(OC)ccc1OC (stereo not given),8,.,.,0,3,7,.
COc1ccc(/C=C/C(=O)N2CCCc3ccccc32)c(OC)c1,72*,.,-7,2,-1,1,-11
COc1ccc(C2NN=C(c3ccc(C)cc3)S2)cc1 (stereo not given),8,.,-1,0,8,-11,.
COC(=O)[C@]12C[C@H](CC(=O)NCCC(C)C)C(=O)N(Cc3ccccc3)C1=C[C@H](C(C)C)O[C@@H]2C1CC1,.,.,.,-2,.,.,.

# From PubChem BioAssay
